An excerpt weighted towards active compounds, which were near 2.4% of everything screened.
A3G deaminase = inhibitors of human APOBEC3G DNA deaminase. Q9HC16. recombinant A3G, ssDNA deamination FAM/TAMRA fluorescence. inhibition, % at 20 µM. hit rate 0.28% among 330,000;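 active = inhibition of at least 40% at 20 µM, with no more than 30% in the related APOBEC3A deaminase screen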;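 also: plate controls were DMSO wells with A3G for no effect and wells lacking A3G enzyme for full effect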
ADAM17 inh = inhibitors of human ADAM17; P78536; recombinant ADAM17, EDANS/DABCYL FRET peptide cleavage; inhibition, % at 6.95 µM; hit rate 0.83% among 370,000; AID 720648;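 active = inhibition above the mean of compounds lying between control limits plus 3 SD, set per campaign, cut at about 8.5% in these data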;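 also: 0% = DMSO-only wells as the low control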
APOBEC3A inh = blocks human APOBEC3A ssDNA deamination; P31941; recombinant A3A, FAM/TAMRA ssDNA deamination fluorescence; hit rate 0.41% among 330,000; AID 493011; inhibition, % at 20 µM;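 active = at least 40% inhibition at 20 µM here, with at most 30% in a related deaminase screen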;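 also: plate controls were A3A with DMSO for no effect and wells lacking A3A enzyme for full effect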
Target sequence (P31941 whole entry, looked up): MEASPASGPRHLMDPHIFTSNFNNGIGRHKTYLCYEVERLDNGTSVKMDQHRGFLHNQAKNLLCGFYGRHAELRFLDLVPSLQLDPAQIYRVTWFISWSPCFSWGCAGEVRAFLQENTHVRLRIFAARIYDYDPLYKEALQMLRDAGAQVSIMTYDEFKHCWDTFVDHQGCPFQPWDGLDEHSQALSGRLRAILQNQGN
ADAM10 inh = inhibits human ADAM10 | O14672 | recombinant ADAM10, EDANS/DABCYL FRET peptide cleavage, 3 h | inhibition, % at 7 µM | hit rate 0.62% among 370,000;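 active = inhibition above a per-campaign cutoff equal to the mean of compounds falling between control-based bounds plus 3 SD, cut at about 20% in these data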;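 also: 0% = DMSO wells while the 100% control is not disclosed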
NRP1-CendR mod = NRP-1/CendR interaction modulation | FAM-RPARPAR peptide binding to NRP-1, fluorescence polarization | inhibition, % at 25 µM | hit rate 0.85% among 360,000;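 active = inhibition or corrected inhibition above about 18%, plus a signal ratio from 0.5 to 1.5, limit read from the data, passing the limit was not always enough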
ADAM10 counter = inhibits human ADAM10 in ADAM17 exosite counter-screen; hit rate 47% among 2,900; recombinant ADAM10, EDANS/DABCYL FRET peptide cleavage, 3 h; shares compounds with ADAM17 inh; inhibition, % at 6.95 µM;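 active = mean inhibition over the triplicate runs exceeds the activity threshold set in the earlier primary screen, cut at about 20% in these data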;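 also: 0% = DMSO wells and 100% = marimastat wells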
ADAM17 confirm = confirmation of inhibitors of human ADAM17; hit rate 65% among 2,900; inhibition, % at 6.95 µM; shares compounds with ADAM17 inh; recombinant ADAM17, EDANS/DABCYL QFRET peptide cleavage;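 active = mean inhibition across replicates above the hit cutoff set in the primary screen, cut at about 8.5% in these data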;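 also: 0% = DMSO wells and 100% = marimastat wells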
An asterisk follows results filed as active; · = not tested or not shown.

SMILES	A3G deaminase	ADAM17 inh	APOBEC3A inh	ADAM10 inh	NRP1-CendR mod	ADAM10 counter	ADAM17 confirm
Cc1ccc(-c2nn3c(C)nnc3s2)cc1NC(=O)c1cccs1	-4.8	11.5*	3.9	8.0	-7.5	5.7	7.5
COc1ccc(NS(=O)(=O)c2cc(C)ccc2OC)cc1OC	-7.7	-1.8	-5.7	4.5	9.6	·	·
COc1cccc(C(=O)OCn2nnc3ccccc3c2=O)c1OC	-1.3	8.9*	0.5	6.0	9.9	-0.1	0.4
Cc1ncc([N+](=O)[O-])n1CC(=O)N/N=C/c1ccccc1F	-11.3	9.9*	-1.6	11.8	2.2	4.7	3.0
Cc1cc(Nc2cc(Cl)cc(Cl)c2)cc(=O)n1-c1cc(Cl)cc(Cl)c1	·	0.0	·	-0.7	·	·	·
COC(=O)[C@]12C[C@H](CC(=O)N3CCC(c4ccccc4)CC3)C(=O)N(Cc3ccc(Cl)cc3Cl)C1=C[C@H](COCc1ccccc1)O[C@@H]2C	·	1.6	·	2.0	·	·	·
O=C(c1ccc(F)cc1Cl)N1CCCC(c2nc(-c3cccs3)no2)C1 (centres undefined)	·	-1.0	·	-1.7	·	·	·
COc1ccc(NC(=O)CN(C)C(=O)c2cc(-c3cccs3)nn2-c2ccccc2)cc1	-3.7	1.9	2.8	3.5	-9.7	·	·
CS/C(=C\[N+](=O)[O-])Nc1ccc(Cl)cc1	-5.2	11.6*	-4.1	16.2	13.9	2.3	1.2
O=C(c1cccc(COc2ccc(Cl)cc2Cl)c1)N1CCN(c2ccccn2)CC1	-1.7	10.7*	-6.5	15.5	-5.8	13.9	9.3*
O=C(NCc1ccccc1)[C@@H]1CCCN1C(=O)[C@H]1CCCN1C(=O)N1CCCCC1	·	-0.2	·	7.6	·	·	·
COc1ccc(-c2cn[nH]c2N)cc1	-7.3	8.8*	-4.2	4.3	4.0	5.9	0.5
O=C(C[C@H]1C/C=C\CC[C@@H](Cc2ccc(F)cc2)C(=O)O[C@@H](c2ccccc2)CNC1=O)N[C@H](CO)Cc1ccccc1	-8.0	12.6*	-0.4	7.4	0.4	17.3	11.9*
C[C@H](NC(=O)c1nc[nH]c1C(=O)NCc1ccc(CNC(=O)OC(C)(C)C)cc1)C(=O)OCc1ccccc1	-7.4	10.5*	-1.8	14.7	5.8	37.0*	20.6*
Oc1ccccc1-c1cc(-c2ccccc2Cl)[nH]n1	-2.7	9.5*	0.3	14.2	-7.7	23.9*	11.8*
CC1CCN(N=Nc2nc3c([nH]2)c(=O)n(C)c(=O)n3C)CC1	·	17.0*	·	12.5	4.7	10.2	9.3*
COC(=O)c1cccc(Cn2ccc3ccc(-c4ccc5ccn(C(=O)c6ccc(C)cc6)c5c4)cc32)c1	·	-9.3	·	-33.6	·	·	·
O=[N+]([O-])c1cc(S(=O)(=O)N2CCOCC2)ccc1OCc1cccc(Cl)c1	-9.4	0.8	-1.1	2.3	5.4	·	·
COc1ccc(C2=Nn3c(nnc3-c3ccccc3F)SC2)cc1OC1CCCC1	17.2	11.3*	-0.4	27.0*	9.5	24.4*	16.5*
CC(=O)Nc1sc2c(c1-c1nc3ccccc3s1)CCCNC2	·	-13.0	·	-17.8	·	·	·
Cc1ccc(Nc2nc(Cl)nc(NC(C)(C)C)n2)cc1	-0.5	4.8	-3.7	10.5	-6.3	·	·
CCOc1ccc(NS(=O)(=O)c2cc(Cl)ccc2OC)cc1	-5.9	12.4*	-2.9	13.9	22.4*	12.4	7.2
O=C(NC(Cc1c[nH]c2ccccc12)C(=O)OCC(=O)c1cccc2ccccc12)c1cccs1 (centres undefined)	-1.6	9.5*	-1.5	9.7	-20.3	9.3	8.9*
CC1CC(C)CN(CCCNC(=O)CN2C(=O)CSc3ccc(S(=O)(=O)N4CCCCC4)cc32)C1 (centres undefined)	-5.1	10.4*	-2.1	-1.1	-3.1	12.4	9.8*
COc1ccc(NC(C)C(=O)N/N=C/c2ccccc2OCc2ccc(Br)cc2)cc1 (centres undefined)	-1.9	13.7*	-0.3	19.4	21.9*	14.4	20.5*
O=C(COC(=O)/C=C/c1ccc(OC(F)F)cc1)Nc1ccc(S(=O)(=O)N2CCCC2)cc1	2.6	9.8*	3.5	17.9	-6.6	18.3	13.2*

Bioassay records as filed in PubChem.
